Pf Dd2 growth = inhibitors of Plasmodium falciparum Dd2 growth | Potency, µM (top dose mostly 28.9 µM), without a hit: at the highest dose activity, negative = inhibition, usual class: inhibitors | AID 1347417 | 120,000 tested, 4.3% active | P. falciparum Dd2 growth, SYBR Green, 72 h; active means well fitted inhibition curve with a large enough effect;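 further: plate controls were DMSO vehicle for no effect and reference drug for full effect; nearly all actives have a fitted effect of over 65% in size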
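Readout: SYBR Green fluorescence, 485 nm excitation, 535 nm emission, after ~16 h lysis at 37C. Before that, Dd2-infected red cells (2.5% hematocrit) grew 72 h with compound, 29 uM top final concentration.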
* marks the source's active call; other numbers are inactive results; i = inactive; ! = a repeat was not active; [ ] = another dose, or the depositor's remark. Only a selection was taken, and hits are over-represented in it overall. Potency means the concentration at half of the fitted maximal effect.

SMILES | Pf Dd2 growth
CC(=O)NC1(C)CCN(Cc2cnc(-c3ccccc3OCc3ccccc3)s2)CC1 | 11µM*
Cc1ccsc1CN1CCCCCCNC(=O)[C@@H]2CCC[C@@H]21 | 8.9µM*
CN1C(=O)CC(C(=O)O)C12CCN(Cc1cnc3c(C(=O)O)cnn3c1)CC2 (stereo not drawn) | -1%
COc1cccc(C2C(C(=O)Nc3ccccc3)=C(C)Nc3nc(-c4ccccc4)nn32)c1OC (stereo not drawn) | i
O=C(NCc1nnc2c(-c3nc(C4CC4)no3)cccn12)c1nccc2ccccc12 | -28%
Cn1cc(C(=O)N2CCCC(C)(Cc3ccc4c(c3)OCO4)C2)c(=O)[nH]c1=O (stereo not drawn) | i
CN1CCN(c2cc(=O)c3ccnc(-c4ccccc4F)c3o2)CC1 | i
Cc1ccc(-n2ncc(C(=O)NCc3ccccn3)c2C2CCN(C(=O)OC(C)(C)C)CC2)cc1C | -3%
COc1ccc(C(=O)Nc2nc3nc(C)c(Cc4ccccc4)c(=O)n3[nH]2)cc1OC | 23%
CCNC(=O)[C@@H]1C[C@H](N)CN1C(=O)CCn1c(=O)oc2ccc(C)cc21 | -8%
CC1=C[C@@H](CNC(=O)c2ccccc2)[C@H](C(C)C)C[C@H]1CC(=O)N1CCN(C)CC1 | i
C[C@@H]1CN(Cc2noc(C3CCCC3)n2)CC[C@@]1(O)C1CCC1 | -24%
Cn1nnnc1C1CCCN(C(=O)Cc2ccccc2)C1 (stereo not drawn) | -19%
COC[C@@H]1CN(C(=O)c2ccc(F)c(Cl)c2)C[C@H]1c1ccncc1 | 0%
CCN(CC)Cc1ccc2c(c1)CN(C(=O)c1ccsc1)CCO2 | -24%
CCc1cccc(C)c1Nc1c(-c2ccc(N(C)C)cc2)nc2cnccn12 | -22%
CC(=O)c1c(C)oc2c1cc(NS(=O)(=O)c1ccc(Br)cc1)c1ccccc12 | i
Cn1cc(-c2ccccc2F)c2nc(COc3ccccc3)cn2c1=O | i
CCNCc1ccc(-c2ccccc2)o1 | -27%
Cc1ccc(S(=O)(=O)Nc2nc3n(n2)C(c2ccccc2Cl)C=C(c2ccccc2)N3)cc1 (stereo not drawn) | -2%
CCOc1ccccc1NC(=O)N1CCCCCCN(C)C(=O)[C@H]2CCC[C@H]21 | 11µM*
c1ccc(CCN2CCNc3cc(NCc4cccnc4)ncc3C2)cc1 | -18%[44.1 µM]
CCCCn1c(=O)c2oc3ccccc3c2n(Cc2ccc(C)cc2)c1=O | -1%
CCC1CCC(C(=O)NC(C(=O)Nc2cccc(OC)c2)C(C)C)CC1 (stereo not drawn) | 21%
CN1CCNc2cc(Nc3ccncc3)ncc2C1 | 52%[44.1 µM]
SMILES | Pf Dd2 growth
CN(C)Cc1nnc(C2CC(NC(=O)c3cnc4c(c3)CCC4)C2)n1C (stereo not drawn) | -22%
Cc1nc2cccnc2n1CC1CCCN(C(=O)Nc2ccc(C(F)(F)F)cc2)C1 (stereo not drawn) | i
Cn1cccc1CNC(=O)C1CC(=O)N(c2n[nH]c3ccccc23)C1 (stereo not drawn) | 0%
CC1(C)[C@H](Cc2cc(CO)on2)C[C@@H]1NC(=O)C1CCC1 | 1%[44.1 µM]
COc1ccccc1N1CCN(c2ncnc3c2cnn3-c2cc(Cl)ccc2C)CC1 | 8.9µM*
O=C1[C@@H]2C[C@@H](CN2C(=O)c2ccccc2)Oc2ccccc2N1CC1CC1 | 5%[44.1 µM]
Cc1cn2nnc(C(=O)N3CCC(C(=O)NCc4cccc(Cl)c4)CC3)c2c(=O)[nH]1 | 4.5µM*
COc1ccc(NC(=O)C2CCN(C(=O)c3ncn4c3COC(c3ccccc3)C4)CC2)cc1 (stereo not drawn) | i
CC(C)(C)c1ccc(-c2cc(C[C@H]3CNCC[C@H]3CC(=O)Nc3ccccc3)no2)cc1 | -25%[44.1 µM]
COc1ccc(NC(=O)c2cc(C3CC3)nc3c2c(C)nn3-c2ccccc2)cc1 | 6%
Cc1ccc(CNC(=O)C2CCN(C(=O)c3nnn4cc(C)[nH]c(=O)c34)CC2)cc1 | i
CCC1CCCCN1C(=O)c1nn(-c2ccc(C)cc2)c(=O)c2c1c1ccccc1n2C (stereo not drawn) | 52%
Cc1ccc(-c2nc(CCNC(=O)c3ccc(C)c(C)c3)cs2)cc1 | 14%
Cc1ccc(-c2nc(C(=O)N3CCN(c4ccc(Cl)cc4)CC3)no2)cc1 | -4%
Cc1nc(-c2ccccc2)sc1-c1ccc(SCC(=O)NCc2ccc(Cl)cc2)nn1 | 11%
Cc1ccc(C)c(N2CCN(C(=O)C3CCN(S(=O)(=O)c4ccc5[nH]c(=O)oc5c4)CC3)CC2)c1 | 5.6µM*
COC(=O)c1c(NC(=O)COc2ccc(OC)cc2)sc2c1CCC(C)C2 (stereo not drawn) | -1%
CCn1nccc1C(=O)N1C[C@@H](Oc2ccccc2)C[C@H]1C(=O)N1CCCC1 | -9%
Cc1ccc(Cn2c(C(=O)O)c(CNCc3ccc(OC(C)C)cc3)c3ccc(C)cc32)cc1 | 11µM*
COc1ccc(C(=O)NCc2cccnc2N(C)C2CCCCC2)o1 | i
Cc1nn(-c2ccc(C(F)(F)F)cc2)c(C)c1[C@@H]1C=C[C@@H](NC(=O)NC(C)C)C1 | i
CC(NC(=O)C1CC(c2ccccc2)CN(C(=O)c2ccc(F)cc2)C1)c1ccccc1 (stereo not drawn) | i
CN(Cc1ccccc1)C(=O)c1ccc(CSc2nc3cccnc3n2Cc2ccccc2F)cc1 | -18%
CC(C)(C)N1CC(C(=O)NCCc2nc(Cc3ccccc3)no2)CC1=O (stereo not drawn) | -6%
Cn1cnc([S+](=O)([O-])N2CCN(C(=O)N3CC4CC(C3)[C@H]3CCCC(=O)N3C4)CC2)c1 (stereo partly drawn) | 3%
SMILES | Pf Dd2 growth
CCOc1ccc(-c2cn3c(n2)sc2cc(C(=O)NCCCN4CCCCC4)ccc23)cc1 | 2.5µM*
COc1ccc(C(C)=O)cc1CSc1nc(NCCc2ccccc2)c2ccccc2n1 | 11µM*
COc1cccc(C(=O)N2CCc3cc(OC)c(OC)cc3C2COc2ccc3c(C)cc(=O)oc3c2)c1 (stereo not drawn) | 8.9µM*
COC(=O)CNC(=O)N1CCC2(CC1)CC(N(Cc1ccc(F)cc1)C1CC1)CCO2 (stereo not drawn) | -2%
O=C1CSC2(C(=O)N(Cc3cccc(F)c3)c3ccccc32)N1c1cccc(C(F)(F)F)c1 (stereo not drawn) | -9%
CCC(C)NC(=O)Cn1ccn2nc(-c3ccc(F)cc3)c(CO)c2c1=O (stereo not drawn) | i
CC(=O)Nc1ccc(CN2CCC3(CC2)CC(=O)c2ccc(Cl)cc2O3)cc1 | i
COc1ccc(C(=O)Nc2ccc(-c3nnc4n3CCCC4)cc2)cn1 | 7.1µM*
Cc1ccc(-n2nc(C)c([C@@H]3C=C[C@@H](NC(=O)NC4CCCCC4)C3)c2C)cc1Cl | -19%[44.1 µM]
CCOC(=O)C1CCC(CN(Cc2ccc(OC)cc2)S(=O)(=O)c2ccc(F)c(C(=O)Nc3c(C)cccc3C)c2)CC1 (stereo not drawn) | 5%
COC(=O)c1cc2occc2n1CC(=O)Nc1ccc(C)cc1Cl | 13%
COc1ccc(C(=O)N2CCc3ccc(C(=O)NCC(C)C)cc32)cc1 | -10%
COc1ccccc1-c1nnc2n1C(C(=O)NC(C)C)CC2 (stereo not drawn) | -9%
O=C(O)CCCC(=O)N1Cc2ccccc2CC2(CCCN(CC3CCCC3)C2)C1 (stereo not drawn) | 10%
CNc1cc(C2CC(NS(=O)(=O)c3cc(C)sc3C)C2)nc(N)n1 (stereo not drawn) | 8.9µM*
CCOc1ccc(NC(=O)c2c(NCc3ccc(C)o3)sc3c2CCC(C)C3)cc1 (stereo not drawn) | 11µM*
COc1ccccc1CN1Cc2cc(NC(=O)c3ccc4c(c3)OCO4)ccc2OC(C)C1=O (stereo not drawn) | 4µM*
COc1ccc(NC(=O)CCSc2nc(-c3ccc(OC)cc3)cc(C(F)(F)F)n2)cc1 | -22%
